Measured values from article PMC5540273 (PLoS ONE, 2017).

system: T1, CDK11; conditions: concentration: 1 μM, replicates: in singlicate; n = 1
T1 construct: gene CDK19
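Note: KINOMEscan kinase panel screen.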

Row | Structure (SMILES) | %Inh [%]
1 | Nc1nc(-c2nccs2)c(-c2ccnc3ccccc23)s1 [GW693542] | 0
2 | CC1=C(C(=O)Nc2cc3cn[nH]c3cc2F)C(c2ccc(C(F)(F)F)cc2)CC(=O)N1 (centres unmarked) [GSK429286] | 7
3 | Cc1cccc(-c2nc(Nc3ccc4[nH]ncc4c3)c3ccccc3n2)n1 [GW857175] | 0
4 | Cc1cc(NCC(c2ccccc2)c2ccccc2)nc(NCc2ccc(C(F)(F)F)cc2)n1 [GW497681] | 0
5 | COC(=O)c1c(-c2ccccc2)c2cc(OC)ccc2c(=O)n1Cc1ccccc1 | 12
6 | Cn1ccc2ncnc(Oc3ccc(Nc4nc5ccccc5[nH]4)cc3)c21 | 6
7 | COc1cc(Nc2nccc(N3CCC(NC(=O)Nc4cc(C)ccc4C)C3)n2)cc(OC)c1OC (centres unmarked) [GSK1379762] | 17
8 | O=C(Nc1ccccc1)Nc1cccc(Oc2ccc3nccn3n2)c1 | 0
9 | Cl.O=C(Nc1cccc(-c2nn3ncccc3c2-c2ccnc(Nc3cccnc3)n2)c1)c1c(F)cccc1F [GSK312879] | 0
10 | CCn1c(-c2ccccn2)nc2cnccc21 [SB-736398] | 0
11 | CC(C)(C)c1ccc(C(=O)Nc2cn3cc(Cl)ccc3n2)cc1 | 16
12 | Cl.NC(=O)c1cccc(Nc2nccc(Nc3ccc(Oc4cccc(Cl)c4)c(Cl)c3)n2)c1 [GW659008] | 8
13 | Cc1ccccc1-n1cnc2c(N)ncnc21 [SKF-97510] | 0
14 | COc1ccc2nc(-c3cccc(C)n3)nc(Nc3ccncc3)c2c1 [GSK204919] | 0
